The record followed here is PubChem BioAssay (NCI).

Structures are written as SMILES. Where “and” joins values, the source holds several entries; their conditions need not be identical. Identical values can stand only once. About 83,000 compounds went through this panel and 20% of them were active in at least one assay; those are over-represented in the sample as a whole.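 Cell lines were cultured in 96-well plates, exposed to a single compound concentration, and assessed for percent growth 48 hours later.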 Unmarked numbers belong to inactive results. Calls of active or inactive are those of the source.

The subject of one test is COLO 205 colon. The experiment in a line: NCI-60 one-dose screen, 48 h (100 = growth as untreated, 0 = no growth, -100 = all killed). The following applies: 0.01 µM. The protocol:
Cells are grown in 96 well plates and exposed to the test compound for 48 hours. Compounds are tested at a single concentration, which is 10^-5 M for most compounds. The reported endpoint is percent growth (GI% or GIPRCNT), where numbers from 0 - 100% represent growth inhibition, and numbers from -100% - 0 represent cell death. For example, a value of 40 represents 60% growth inhibition. A value of 0 means no net growth occurred over the course of the experiment. A value of -40 indicates 40% of cells at the beginning of the experiment died by the end of the experiment. A value of -100 means all cells are dead at the end of the experiment.
NCI-60 Human Tumor Cell Lines Screen was performed using the standard one-dose NCI protocol, which is described in more detail at https://dtp.cancer.gov/discovery_development/nci-60/default.htm.
Compounds with GIPRCNT values below 10 were considered active. Activity score was based on GIPRCNT using the following formula: […]
Score is 0 for GIPRCNT values of 100 or above, 50 for GIPRCNT values of 0, and 100 for GIPRCNT values of -100.
As for `CC(=O)O[C@H]1C(=O)[C@@]2(C)[C@H]([C@H](OC(=O)c3ccccc3)[C@]3(O)C[C@H](OC(=O)[C@H](O)[C@@H](NC(=O)c4ccccc4)c4ccccc4)C(C)=C1C3(C)C)[C@]1(OC(C)=O)CO[C@@H]1C[C@@H]2O`, the growth was 13.4%.

The test is the same for the next values; noted with them: 2.5 µM.
Turning to `CC(=O)O[C@H]1C(=O)[C@@]2(C)[C@H]([C@H](OC(=O)c3ccccc3)[C@]3(O)C[C@H](OC(=O)[C@H](O)[C@@H](NC(=O)c4ccccc4)c4ccccc4)C(C)=C1C3(C)C)[C@]1(OC(C)=O)CO[C@@H]1C[C@@H]2O`, the growth is -54.6% (active).

Still in this test, the particulars now being: 5 µM.
Turning to `CC(=O)O[C@H]1C(=O)[C@@]2(C)[C@H]([C@H](OC(=O)c3ccccc3)[C@]3(O)C[C@H](OC(=O)[C@H](O)[C@@H](NC(=O)c4ccccc4)c4ccccc4)C(C)=C1C3(C)C)[C@]1(OC(C)=O)CO[C@@H]1C[C@@H]2O`, the growth is -47.9% (active).

The same test, now with this note: 10 µM.
Turning to `S=P(N1CC1)(N1CC1)N1CC1`, the growth was 106% and 121%.
Still for that read-out and setting: the figure for `O=S(=O)(c1cc(Cl)ccc1O)c1cc(Cl)ccc1O` is 105%.
Consider `CC(=O)O[C@H]1C(=O)[C@@]2(C)[C@H]([C@H](OC(=O)c3ccccc3)[C@]3(O)C[C@H](OC(=O)[C@H](O)[C@@H](NC(=O)c4ccccc4)c4ccccc4)C(C)=C1C3(C)C)[C@]1(OC(C)=O)CO[C@@H]1C[C@@H]2O`, for which the growth was 9.93% (active) and -37.3% (active).
As for `Cc1cc(C)c(N2C(=O)CC(Sc3ccccc3N)C2=O)c(C)c1` (stereo not given), the growth was 84.8%.
On the same count and under the same terms, the figure for `O=C1c2cccc3cc([N+](=O)[O-])cc(c23)C(=O)N1CCN1CCCC1` is -13.8% (active); for `CC[C@@]1(OC(=O)CN(C)C)C(=O)OCc2c1cc1n(c2=O)Cc2cc3c(N)cccc3nc2-1` it is 17.5%; for `CN(C)CCNc1cccc2sc3ccc(O)cc3c(=O)c12` it is 34.9%.
On the same count and under the same terms, the figure for `Cc1cc(N=C2C=CC(=[N+](C)C)C=C2)c(N)cc1N` is 95.8%; for `CCC(=O)Oc1ccc(/C=N/NC(N)=S)nc1` it is 79.5%.
As for `O=C1C=CC(=O)N1c1ccc(N2C(=O)C=CC2=O)cc1`, the growth was 95.2%.
Same read-out and setting: the figure for `O=C1C(Cl)=C(Cl)C(Cl)(Cl)C(Cl)C1(Cl)Cl` (stereo not given) is 105%.
The same measure, in the same setting: the figure for `CCOC(=O)[C@]1(Br)CC[C@@]1(Br)C(=O)OCC` is 116%; for `COc1ccc2oc(-c3ccc(Cl)cc3)c(N3CCN(C)CC3)c2c1` it is -72.5% (active).
Still for that read-out and setting: the figure for `S=C1SCN(CCc2ccccc2)CN1CCc1ccccc1` is 99.2%.
With `NCc1c(O)ccc2ccccc12`, the growth was 105%.
On to `O=c1[nH]cc(/C=N\Nc2ccccc2)c(=O)[nH]1`, for which the growth was 67.9%.
For `CN(CC(=O)O)c1ccc(/C=C/c2ccnc3ccccc23)cc1`, the growth is 91.2%.
On to `Cc1c(-c2ccccc2)[nH]c2ccccc12`, for which the growth was 115%.
On the same count and under the same terms, for `CC1CCC2(C(=O)O)CCC3(C)C(=CCC4C5(C)CC(O)C(O)C(C)(CO)C5C(O)CC43C)C2C1C` (stereo not given) the value was 112%.
On the same count and under the same terms, the figure for `COc1ccc(N)c2c1C(=O)c1ccccc1C2=O` is 111%; for `Cn1c2nc3ccccc3c-2nc2ccccc21` it is 86.7% and 83.9%.
On the same count and under the same terms, for `O=C(NC(=S)Nc1ccccn1)c1ccccc1` the value was 101%; for `COc1cc(N)ccc1Nc1c2ccccc2nc2ccccc12`, 12.4%.
With `O=[N+]([O-])c1cc(S(=O)(=O)Nc2ccccc2)ccc1Cl`, the growth was 119%.
On the same count and under the same terms, for `COc1cccc(C(c2cc3c(cc2O)OCO3)N2CCOCC2)c1OC` (stereo not given) the value was 111%; for `O=Nc1ccc(Nc2ccccc2)cc1`, 105%; for `Cc1cc(O)c2c(c1O)C(=O)C13C(=C2O)C(=O)C2C(O)C1C1C(O)C3C(=O)C3=C(O)c4c(O)cc(C)c(O)c4C(=O)C321` (stereo not given), -30.4% (active).
The same measure, in the same setting: for `O=C(CNS(=O)(=O)Cc1ccccc1)NNc1ccccc1` the value was 75.2%; for `O=C(O)c1ccccc1.[Ag]`, 25.8%.
The same measure, in the same setting: for `COc1ccc2c(c1)[nH]c1c(/C=C/c3ccccc3)nccc12` the value was 14.4%; for `Nc1nc(N)c2cc(Sc3ccc4ccccc4c3)ccc2n1`, -71.6% (active); for `Cn1ncc2cc3c(Nc4ccc(Cl)cc4)cccc3nc21`, 96.1%.
On to `N#CC(=C1C=CC(=NO)C=C1)c1ccccc1`, for which the growth was 30.4%.
Regarding `C=C1N(C)c2ccc(Cl)cc2C1(C)C`, the growth was 23.7%.
Same read-out and setting: for `O=C1c2ccccc2CCC1(Br)Br` the value was -68.2% (active).
Consider `N#C/C(=C/N1C(=O)/C(=C/c2ccc([N+](=O)[O-])cc2)SC1=S)c1nc2ccccc2s1`, for which the growth is 90.3%.

The same test, now with this note: 100 µM.
For `S=P(N1CC1)(N1CC1)N1CC1`, the growth was 78.6%.
